PubChem BioAssay AID1159580 (chemical genetic matrix, 2015)
Values joined by “and” are separate entries in the source; they are usually repeats but may differ in a detail not shown here. Identical values can stand only once. About 2,000 (36%) of roughly 5,500 compounds were called active. About 18% were inconclusive and are not listed. Rule as the data show it: active = normalized growth mostly below about 0.91 (no sharp cut-off); inconclusive = no clear call, values can overlap the other calls; inactive = mostly above about 0.92. This is one part of the list.

Test: chemical genetic growth profiling, strain panel (AID 1159580);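 also: tested at 20 µM; growth read once vehicle control cultures reached saturation at 30 °C; 1 = growth at the plate median or of vehicle wells; lower values mean less growth of the strain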
Conditions: S. cerevisiae deletion strains, growth OD

Measured: normalized growth

Nc1nc(N)c2nc(-c3ccccc3)c(N)nc2n1
inactive: locus YAL013W, strain DEP1, hits give low values 1 | locus YAL021C, strain ccr4, hits give low values 1.01 | locus YAL026C, strain drs2, hits give low values 1.01 | locus YAL030W, strain snc1, hits give low values 0.998 | locus YAL040C, strain CLN3, hits give low values 0.986 | locus YBL061C, strain skt5, hits give low values 1 | locus YBR009C, strain hhf1, hits give low values 0.969 | locus YBR021W, strain FUR4, hits give low values 1.01 | locus YBR023C, strain chs3, hits give low values 0.997 | locus YBR171W, strain sec66, hits give low values 1.01 | locus YBR229C, strain ROT2, hits give low values 1 | locus YBR231C, strain swc5, hits give low values 1 | locus YBR279W, strain paf1, hits give low values 0.994 | locus YCL011C, strain gbp2, hits give low values 0.992 | locus YCL016C, strain dcc1, hits give low values 0.999 | locus YCL029C, strain bik1, hits give low values 1.01 | locus YCL061C, strain MRC1 (second series), hits give low values 0.989 | locus YCL061C, strain MRC1, hits give low values 1.01 | locus YCL069W, strain vba3, hits give low values 1 | locus YCR088W, strain abp1, hits give low values 0.992 | locus YDL005C, strain med2, hits give low values 1.01 | locus YDL035C, strain GPR1, hits give low values 1.01 | locus YDL040C, strain nat1, hits give low values 1.01 | locus YDL074C, strain BRE1, hits give low values 0.973 | locus YDL101C, strain DUN1, hits give low values 1.01 | locus YDL134C, strain PPH21, hits give low values 1 | locus YDL185W, strain tfp1, hits give low values 1.01 | locus YDL192W, strain arf1, hits give low values 1.01 | locus YDR001C, strain nth1, hits give low values 1.02 | locus YDR069C, strain doa4, hits give low values 1 | locus YDR101C, strain arx1, hits give low values 0.999 | locus YDR137W, strain rgp1, hits give low values 1 | locus YDR150W, strain NUM1, hits give low values 0.987 and 0.981 | locus YDR159W, strain sac3, hits give low values 0.951 | locus YDR162C, strain NBP2, hits give low values 1.01 | locus YDR195W, strain ref2 1 | locus YDR297W, strain sur2, hits give low values 1 | locus YDR318W, strain mcm21, hits give low values 1 | locus YDR334W, strain swr1, hits give low values 1 | locus YDR335W, strain msn5, hits give low values 1 | locus YDR363W, strain ESC2, hits give low values 1 | locus YDR388W, hits give low values 1.01 | locus YDR392W, strain spt3, hits give low values 0.946 | locus YDR502C, strain sam2, hits give low values 1 | locus YEL003W, strain gim4, hits give low values 1.01 | locus YEL037C, strain rad23, hits give low values 0.997 | locus YEL061C, strain CIN8 (second series), hits give low values 1 | locus YEL061C, strain CIN8, hits give low values 1 | locus YER002W, strain NOP16, hits give low values 1 | locus YER015W, strain faa2, hits give low values 0.993 | locus YER016W, strain bim1, hits give low values 0.966 | locus YER110C, hits give low values 1.01 | locus YER111C, strain swi4, hits give low values 1.01 | locus YER155C, strain BEM2 (second series), hits give low values 0.957 | locus YER155C, strain BEM2, hits give low values 1.01 | locus YER167W, strain BCK2, hits give low values 1.01 | locus YFR010W, strain ubp6, hits give low values 1.02 | locus YGL078C, strain dbp3, hits give low values 1.01 | locus YGL086W, strain mad1, hits give low values 1 | locus YGL167C, strain pmr1, hits give low values 1.01 | locus YGL173C, strain kem1, hits give low values 1 | locus YGL227W, strain vid30, hits give low values 1.01 | locus YGL240W, strain doc1, hits give low values 1 | locus YGL248W, strain PDE1, hits give low values 0.999 | locus YGL253W, strain hxk2, hits give low values 0.99 | locus YGR078C, strain PAC10, hits give low values 0.996 and 0.977 | locus YGR135W, strain pre9, hits give low values 1.01 | locus YGR229C, strain SMI1, hits give low values 1.02 | locus YGR252W, strain gcn5, hits give low values 0.939 | locus YHR013C, strain ard1, hits give low values 0.978 | locus YHR027C, strain rpn1, hits give low values 1 | locus YHR030C, strain SLT2, hits give low values 0.999 and 0.991 | locus YHR079C, strain IRE1 (second series), hits give low values 1.02 | locus YHR079C, strain IRE1, hits give low values 0.975 | locus YHR094C, strain hxt1, hits give low values 1 | locus YHR129C, strain ARP1, hits give low values 0.993 | locus YHR142W, strain chs7, hits give low values 0.996 | locus YHR200W, strain rpn10, hits give low values 1.01 | locus YIL066C, strain RNR3, hits give low values 1 | locus YIL073C, strain SPO22, hits give low values 1.05 | locus YIL125W, strain kgd1, hits give low values 1.01 | locus YIR030C, strain dcg1, hits give low values 1.01 | locus YJL092W, strain hpr5, hits give low values 1.01 | locus YJL095W, strain BCK1 (second series), hits give low values 1.01 | locus YJL095W, strain BCK1, hits give low values 0.988 | locus YJL115W, strain asf1, hits give low values 1 | locus YJL129C, strain trk1, hits give low values 0.993 | locus YJL134W, strain LCB3, hits give low values 1 | locus YJL154C, strain vps35, hits give low values 0.992 | locus YJL164C, strain tpk1, hits give low values 0.981 | locus YJL166W, strain qcr8, hits give low values 1.02 | locus YJL168C, strain set2, hits give low values 1.01 | locus YJL187C, strain SWE1 (second series), hits give low values 1 | locus YJR043C, strain POL32, hits give low values 0.994 | locus YJR066W, strain TOR1, hits give low values 0.938
